NS1 function inh – influenza NS1 inhibition. Potency, µM (series often up to 46.1 µM), without a hit: at the top dose activity, positive = more growth. 270,000 compounds, 0.4% hits. AID 2326; calls by dose curve; also: potency is read from the fitted curve at half-maximal effect; actives are rising curves; nearly all actives have a fitted effect of over 50% in size
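A cell-based growth assay was used: compounds that relieve NS1-induced slow growth of budding yeast raise OD600. Assay medium was yeast nitrogen base with ammonium sulphate and -URA supplement, pH 6.0, with 2% galactose.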
Pf growth 48h – P. falciparum growth inhibition at 48 hours (one generation). P. falciparum luciferase growth in erythrocytes, 48 h. Potency, µM (highest dose often 28.7 µM), without a hit: at the highest dose activity change, negative = inhibition, most hits filed as inhibitors. AID 504832. 310,000 compounds, 5.9% hits; also: potency is read from the fitted curve at half-maximal effect; % is scaled to controls: 0 for no effect and ±100 for the full control effect
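Growth was read as firefly luciferase luminescence after a 48 h, 37 C, 5% CO2 exposure of compounds to reporter-bearing P. falciparum cultures (0.1% parasitemia, 2% hematocrit final) in Albumax-supplemented RPMI 1640.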
Sm TGR inh – inhibitors of Schistosoma mansoni thioredoxin glutathione reductase | purified TGR, DTNB reduction, TNB absorbance 405 nm | Potency, µM (highest dose often 114 µM), for inactives: top-dose activity change, negative = inhibition, actives largely listed as inhibitors | 360,000 compounds, 3% hits; also: potency is read from the fitted curve at half-maximal effect; % is scaled to controls: 0 for no effect and ±100 for the full control effect; nearly all actives have a fitted effect of over 60% in size
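TGR 20 nM + NADPH 100 uM (dispensed conc.), cpd preinc 15 min RT; start with NADPH (500 uM addition) then DTNB (15 mM addition). Kinetic TNB absorbance, 405 nm filter. Four-parameter Hill fit across titration.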
Pf growth 96h – inhibits malaria parasite growth, 96 h; AID 504834; Potency, µM (titrated, usually from 28.7 µM), for the others: at the top dose activity change, negative = inhibition, actives largely listed as inhibitors; P. falciparum luciferase reporter growth, 96 h; 320,000 compounds, 6.9% hits; also: potency is read from the fitted curve at half-maximal effect; % is scaled to controls: 0 for no effect and ±100 for the full control effect
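P. falciparum expressing integrated firefly luciferase, in erythrocytes at 2% hematocrit, 0.05% parasitemia, incubated with compounds 96 h at 37 C, 5% CO2. Growth inhibition read as loss of luminescence; two-generation exposure targets delayed-death apicoplast inhibitors.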
Shiga inhibitor – inhibitors of Shiga toxin in Vero cells; Vero cells, Shiga toxin protein synthesis inhibition reporter; inhibition, % at 38.7 µM; 290,000 compounds, 9.2% hits; AID 2315; in the data active = inhibition mostly above about 28%, no sharp cut-off; inactive = mostly below about 43%; also: 0% is about no effect
Cycloheximide cs – counter-screen hit for Shiga toxin inhibitors, cycloheximide; cell reporter, cycloheximide protein synthesis inhibition counterscreen; max response, %; 300,000 compounds, 12% hits; AID 2314; in the data active = max response mostly above about 13%, no sharp cut-off; inactive = mostly below about 14%; also: read at 38.3 µM for the half of the compounds with a filed dose; 0% is about no effect
Numbers without * were called inactive; i = inactive; ? = inconclusive; · = no result given; [ ] = dose if it differs, or a comment. The list is not random: actives were taken first. Their share in the collection is about 21%. Unless noted, calls follow the shape of the dose curve; as a rule, active = well fitted curve in the direction sought with a large enough effect; inconclusive = small, poorly fitted or top-dose-only effect, or another doubt; inactive = no such curve, though single readings can be large; an effect the other way counts as inactive or inconclusive.

SMILES	NS1 function inh	Pf growth 48h	Sm TGR inh	Pf growth 96h	Shiga inhibitor	Cycloheximide cs
CCOc1ccc(NC2c3ccccc3C(=O)N2c2ccc(Cl)cn2)cc1 (stereo unspecified)	-39%	32%	-8%	-63%	68*	11*
Cc1ccc(C(C)C)c(OCc2ccc(C(=O)Nc3ccc(S(N)(=O)=O)cc3C)o2)c1	·	·	-12%	·	·	·
COc1cc(/C=C/[N+](=O)[O-])ccc1OC(=O)/C=C/c1ccc(F)cc1	24%	-1%	-26%	90%	·	-3
O=C(N/N=C/c1ccc(O)c(O)c1)c1cccc(S(=O)(=O)N2CCCCC2)c1	·	-23%	-14%	-17%	14	1
CC(C)Cn1c(N)c(C(=O)COC(=O)c2ccc(O)cc2)c(=O)n(C)c1=O	·	13%	4%	0%	18	-6
CCC(C(=O)OCC(=O)Nc1ccc(SC(F)F)cc1)c1ccccc1 (stereo unspecified)	-27%	-6%	-5%	0%	-5	-2
CCC1CN(C(=O)Nc2ccccc2F)c2cc(C)ccc2O1 (stereo unspecified)	·	·	1%	·	·	·
COCCn1c(=S)[nH]c2cc(C(=O)N3CCN(c4cccc(Cl)c4)CC3)ccc2c1=O	9%	-1%	-2%	12µM*	-8	-2
CC(C)N1C(=O)S/C(=C\c2ccc(-c3ccc(Cl)c(C(=O)O)c3)o2)C1=O	17%	116%	-35%	158%	153*	76*
CCOC(=O)C1CCCN(Cc2ccc(OCc3ccccc3)cc2)C1 (stereo unspecified)	0%	-42%	-1%	?	99*	44*
O=C(NC(=S)Nc1cccc2ncccc12)c1ccccc1	·	i	8.9µM*	?	97	30
Cc1cccc(-c2noc(CNS(=O)(=O)c3ccccc3)n2)c1	-4%	23%	1%	-29%	10	18*
O=C1c2nc3cc(-c4ccco4)[nH]n3c(=O)c2CN1Cc1ccccc1	15%	-17%	20µM*	-8%	-9	-1
COc1cc(NS(=O)(=O)c2ccc(C)c(C)c2)c(OC)cc1Cl	-7%	-4%	-3%	6.6µM*	-9	-6
COc1ccc(NC(=O)CSc2cn[nH]n2)cc1OC	16%	19%	-1%	?	-17	-3
COCCNc1nc2nonc2nc1N1CCC(N(C)C)C1 (stereo unspecified)	8%	-17%	1%	6.6µM*	15	5
CCn1c(SCC(=O)Nc2ccc(-c3nc4ccc(C)cc4s3)cc2)nnc1-c1ccccc1	3%	214%	-29%	13µM*	59*	34*
COc1nc2ccccc2c(=O)n1-c1ccc(Cl)cc1	-22%	-28%	5%	-27%	12	-1
Cc1ccc(O)c(NC(=O)c2noc3c2CCc2ccccc2-3)c1	·	?	0%	9.3µM*	87*	43*
CN1C2CCC1CC(NC(=O)CSCc1ccc(Cl)cc1Cl)C2 (stereo unspecified)	-3%	?	-7%	13µM*	6	-2
CC(=O)Nc1cccc(NC(=O)CSc2nnnn2-c2ccc3c(c2)OCO3)c1	10%	-9%	6%	33%	15	-2
COc1cccc(NC(=O)C(Cc2ccccc2)N2Cc3ccccc3C2=O)c1 (stereo unspecified)	·	·	1%	·	·	·
O=C(Nc1ccccc1)C1=C[C@H](C2CC2)C[C@H](OCCCCO)O1	-1%	5%	-14%	0%	104*	28*
COc1cc(S(=O)(=O)N2CCC(c3nc4ccccc4s3)CC2)ccc1S(=O)(=O)NC1CCCC1	3%	?	5%	9.3µM*	1	0
Cc1cccc(N2CCN(C(=O)c3cc(COc4ccc(F)c(F)c4)on3)CC2)n1	-35%	26%	6%	23%	59	40*
SMILES	NS1 function inh	Pf growth 48h	Sm TGR inh	Pf growth 96h	Shiga inhibitor	Cycloheximide cs
CCOc1ccc(CCNC(=O)CCc2nnc3ccc(N4CCOCC4)nn23)cc1OCC	6%	-2%	-6%	13µM*	0	-2
O=C(OC1CCOC1=O)c1cc(-c2cccs2)nc2ccccc12 (stereo unspecified)	·	-3%	-2%	32%	-11	2
Cc1ccc(C)c(N2CCN(S(=O)(=O)c3cc4c(cc3C)NC(=O)CO4)CC2)c1	12%	32%	-14%	-6%	-1	-2
COc1ccc(CCNC(=O)c2ccc3[nH]c(C)c(C)c3c2)cc1OC	·	·	5%	·	·	·
COCc1ccc(C(=O)NC2CC(C)(C)Cc3c2cnn3-c2ccc(OC)cc2)o1 (stereo unspecified)	-3%	-20%	-5%	83%	-5	-1
Nc1ccc(O)c([N+](=O)[O-])c1	·	11%	-4%	?	·	·
Cc1ccc(NC(=O)CCCC(=O)O)c(-c2nc3ccccc3[nH]c2=O)c1	-5%	10%	0%	-3%	21	6
CCn1nnc(NC(=O)c2cccnc2Cl)n1	5%	·	0%	-18%	-8	-2
CN(C)Cc1c(O)ccc2occ(C(=O)c3ccccc3)c12	?	-11%	-3%	·	65*	25*
Cc1cc(N2CCCCC2)nc(SCC(=O)c2ccccc2)n1	-16%	43%	0%	-25%	73*	34*
Cc1ccc(C(=O)COC(=O)c2cccc(NC(=O)c3ccc(Cl)cc3Cl)c2)cc1	·	·	3%	·	·	·
COC(=O)CCC(=O)OC1(C)C(=O)C2=CN(CCN3CCOCC3)C(c3ccc(OC)cc3)=CC2=C(Br)C1=O (stereo unspecified)	-4%	?	?	?	-6	-3
COc1cc2c(cc1OC)C(c1ccccc1O)N(C1CC(=O)N(c3ccccc3)C1=O)CC2 (stereo unspecified)	9%	-27%	10µM*	·	-13	-1
CCOC(=O)Nc1ccc(NCc2ccc(F)cc2)nc1N	?	13µM*	3.2µM*	6.7µM*	·	·
CC1CCCCC12NC(=O)N(CC(=O)NC(=O)NCc1ccco1)C2=O (stereo unspecified)	16%	19%	-16%	·	-1	-1
COc1ccc(-c2nc3ccccc3o2)cc1NC(=O)COc1ccc(C(C)(C)C)cc1	·	·	8%	·	31	13
CSc1nc(NC2CCCC2)c([N+](=O)[O-])c(NC2CCCC2)n1	·	·	·	·	13	7
CC(C)COc1ccc(C(=O)NNC(=O)c2ccc(=O)[nH]c2)cc1	·	3%	-12%	28%	·	·
COc1ccc(-c2cccc([C@H]3[C@@H]4C=CC[C@@H](C)[C@@H]4C(=O)N3Cc3ccccc3)c2)cc1	·	·	·	·	i	8
Cc1cc(C)c2ccc(N)nc2c1O	-58%	4.1µM*	-13%	196%	-6	-1
Cc1ccc2cc(C(c3nnnn3C(C)(C)C)N3CCCCCC3)c(=O)[nH]c2c1 (stereo unspecified)	11%	?	11µM*	?	6	-3
CC(=O)c1c(C)[nH]c(C(=O)NNC(=O)COc2cc(C)cc(C)c2)c1C	·	4%	-1%	26%	·	·

Bioassay records (PubChem)
